# Data as given in PubChem BioAssay (NCI).
# About 83,000 compounds went through this panel and 20% of them were active in at least one assay; those are over-represented in the sample as a whole.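 96-well plates, one dose, 48 hours. Percent growth reported; active if below 10.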 Values without a mark were called inactive. Calls of active or inactive are those of the source.
# Key:
# Assay in all cases: NCI-60 one-dose screen, 48 h (100 = growth as untreated, 0 = no growth, -100 = all killed)
# Conditions in all cases: 10 µM unless noted
# [1] = system: SK-MEL-2 melanoma
# [2] = system: EKVX NSCLC
# [3] = system: SN12C renal
# [4] = system: UO-31 renal
# [5] = system: TK-10 renal
# [6] = system: ACHN renal
# [7] = system: CAKI-1 renal
# [8] = system: A498 renal
# [9] = system: CCRF-CEM leukemia
# [10] = system: MOLT-4 leukemia
# [11] = system: SR leukemia
# [12] = system: RPMI-8226 leukemia
# [13] = system: OVCAR-8 ovarian
# [14] = system: OVCAR-5 ovarian
# [15] = system: SK-OV-3 ovarian
# [16] = system: IGROV1 ovarian
# [17] = system: OVCAR-3 ovarian
# [18] = system: HS 578T breast
# [19] = system: NCI/ADR-RES ovarian
# [20] = system: OVCAR-4 ovarian
Compound,growth [1],growth [2],growth [3] [%],growth [4] [%],growth [5] [%],growth [6],growth [7],growth [8],growth [9],growth [10],growth [11],growth [12] [%],growth [13],growth [14],growth [15],growth [16],growth [17],growth [18],growth [19],growth [20]
COc1ccc(NC(=O)c2sc3nc4c(cc3c2N)CCCC4)cc1,34.9%,44.3%,60.8,48,38.8,49.3%,38.5%,5.75% (active),9.46% (active),21.5%,1.36% (active),14.8,25.5%,78.8%,39.4%,53.8%,11.1%,43.4%,5.47% (active),
c1ccc(CCc2ccccc2-c2cc(-c3ccccc3)on2)cc1,86.4%,86.4%,85.5,75.5,110,89.2%,92.2%,89%,82.7%,73.1%,75.7%,,103%,89.9%,83.1%,66.4%,96%,,98.3%,77.2%
N#Cc1nc(-c2ccc(F)cc2)oc1S(=O)(=O)N1CCN(c2ccc(F)cc2)CC1,90.9%,113%,85,81.2,86,77.5%,100%,113%,4.6% (active),1.8% (active),6.45% (active),,71.4%,111%,118%,76%,91%,107%,94.7%,105%
CCN1C(=O)N(CC)C2C1NN=c1s/c(=C\c3ccccc3Br)c(=O)n12 (centres undefined),51.1%,47.7%,24.8,36.2,70.9,26.1%,24.7%,-1.67% (active),14.5%,15.2%,13.6%,,1.17% (active),28%,38.1%,16.9%,2.96% (active),16.1%,7.75% (active),49.7%
Cc1cc(F)ccc1S(=O)(=O)Nc1cc(-c2c(O)ccc3ccccc23)c(O)c2ccccc12,5.32% (active),19%,46.6,20.3,72.7,-7.97% (active),51.5%,57.7%,21.9%,17.6%,18.8%,11.6,37.1%,56.9%,52.3%,27.6%,17.3%,42.3%,31.3%,
Cc1ccc(-c2nc(C(Cl)Cl)nc3cc(C)nn23)cc1,65.5%,5.75% (active),40.5,51.3,29,-45% (active),-14.2% (active),-2.75% (active),32.5%,16.7%,,33.4,14.7%,2.16% (active),-12.7% (active),6.31% (active),-24.3% (active),-11.4% (active),6.39% (active),-21.5% (active)
CCCCCn1sc(=O)n(Cc2ccc(CNC(=O)OCc3ccc4c(Cl)cc(Cl)c(O)c4n3)cc2)c1=O,90.1%,86%,51.4,11.6,68.8,28.9%,55%,80.7%,34.4%,31.8%,,60.6,42.3%,90%,96%,53.5%,69.8%,70.9%,9.85% (active),66.4%
O=C1CC2C=CCN2C=C1NC(=O)C1CCCCC1 (centres undefined),101%,92.1%,110,94.9,90.6,105%,97.7%,128%,122%,99.5%,103%,,109%,102%,111%,,98.9%,105%,98.5%,
